# Results as given in PMC4336329 (PLoS ONE, 2015).
# Out of some 310,000 compounds screened, about 2,200 (0.71%) showed an effect of 50% or more. The effect is printed as a negative number. For the sample, strong results were picked, then their nearest neighbours and some compounds at random.
# Biological target: human ether-à-go-go-related gene (hERG) potassium channel (human, UniProt Q12809)
# Test: primary screen, population patch clamp on CHO cells stably expressing hERG; higher = less effect of the substance
# human ether-à-go-go-related gene (hERG) potassium channel, sequence (Q12809 whole entry, looked up): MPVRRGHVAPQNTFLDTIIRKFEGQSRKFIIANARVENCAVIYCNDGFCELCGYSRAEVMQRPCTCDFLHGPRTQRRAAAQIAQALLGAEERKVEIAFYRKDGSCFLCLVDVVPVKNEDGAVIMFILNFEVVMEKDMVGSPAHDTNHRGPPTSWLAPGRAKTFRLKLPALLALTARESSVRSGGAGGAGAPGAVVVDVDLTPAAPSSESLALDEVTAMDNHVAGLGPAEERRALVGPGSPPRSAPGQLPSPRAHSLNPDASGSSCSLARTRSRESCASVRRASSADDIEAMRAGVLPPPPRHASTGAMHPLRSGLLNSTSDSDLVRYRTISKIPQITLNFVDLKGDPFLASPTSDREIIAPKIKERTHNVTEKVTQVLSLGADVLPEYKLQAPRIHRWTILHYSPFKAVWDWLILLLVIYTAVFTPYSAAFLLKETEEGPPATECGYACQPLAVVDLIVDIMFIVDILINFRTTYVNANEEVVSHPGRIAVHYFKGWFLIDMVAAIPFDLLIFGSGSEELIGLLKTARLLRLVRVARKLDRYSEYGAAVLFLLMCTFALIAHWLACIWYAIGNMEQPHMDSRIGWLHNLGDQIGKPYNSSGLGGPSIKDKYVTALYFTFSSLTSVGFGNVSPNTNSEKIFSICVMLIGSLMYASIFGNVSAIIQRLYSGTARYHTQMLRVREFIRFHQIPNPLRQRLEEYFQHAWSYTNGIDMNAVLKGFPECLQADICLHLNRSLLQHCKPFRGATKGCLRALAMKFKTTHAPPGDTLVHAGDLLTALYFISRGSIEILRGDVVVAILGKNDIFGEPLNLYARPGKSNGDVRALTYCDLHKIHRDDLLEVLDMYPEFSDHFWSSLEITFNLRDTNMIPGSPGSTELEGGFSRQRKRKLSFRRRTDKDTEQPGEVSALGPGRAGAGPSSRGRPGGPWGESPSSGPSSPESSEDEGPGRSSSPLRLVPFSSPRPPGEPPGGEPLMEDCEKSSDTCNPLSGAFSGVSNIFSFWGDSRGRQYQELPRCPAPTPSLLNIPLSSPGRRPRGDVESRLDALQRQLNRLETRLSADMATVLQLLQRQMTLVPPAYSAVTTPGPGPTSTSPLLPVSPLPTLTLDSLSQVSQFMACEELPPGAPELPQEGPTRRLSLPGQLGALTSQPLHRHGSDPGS
row,SMILES,"hERG current change (%, negative = inhibition) at 1uM"
1,CC1CN(S(=O)(=O)c2cccc(C(=O)Nc3ccc4c(c3)CCC4)c2)CC(C)O1 (stereo not shown),1.39%
2,CCCNc1cc(C)oc(=O)c1C(=O)CC,18.4%
3,CCCCOC(=O)c1nc(Cl)c(Cl)c(N)c1Cl,12%
4,CCOC(=O)c1nc2cc3n(c(C)c-2c1C)C(C)C(C)=C3C.Cl (stereo not shown),-13.9%
5,Cc1cccc(N2CCN(Cc3nc(-c4cccc(Cl)c4)oc3C)CC2)n1,-7.13%
6,Cc1ccc2c(CN3CCN(CCO)CC3)cc(=O)oc2c1,-52.1%
7,CC(=O)Nc1ccc(SCC(=O)Nc2ccccc2Oc2ccccc2)cc1,3.2%
8,Cc1ccc(-c2csc(NC(=O)C3CSC4(C)CCC(=O)N34)n2)cc1 (stereo not shown),11.6%
9,Cc1cccc2cc(-c3nc4c(C)cccn4c3NCc3ccco3)c(=O)[nH]c12,2.58%
10,Cc1ccccc1CC1(CO)CCCN(C(=O)c2ccccc2Cl)C1 (stereo not shown),-70.4%
11,O=C1CCCc2c1nn(-c1ccccc1)[n+]2[O-],6.47%
12,Cl.Clc1ccc(OCCCCN2CCc3ccccc3C2)cc1,-8.64%
13,Cl.OC(COc1ccc(Br)cc1)CN1CCCC1 (stereo not shown),5.23%
14,CC(C)(C)NC(=O)c1ccc2nsnc2c1,6.08%
15,O=C(Cc1cccs1)Nc1nnc(SCc2cccc3ccccc23)s1,-3.03%
16,CCOC(=O)c1sc(NC(=O)CCN2CCN(C)CC2)c(C(=O)OCC)c1C,-15.3%
17,O=c1c2cc(NC(=S)NCCCN3CCC(Cc4ccccc4)CC3)ccc2nc2n1CCCCC2,-57.1%
18,Cc1nc(NCc2ccco2)c2c3c(sc2n1)CCC3,2.14%
19,CC(Sc1nnc(C2CC2)n1C1CC1)C(=O)N(C)Cc1cccc(F)c1 (stereo not shown),-2.8%
20,COc1cc(C(=O)N/N=C/c2ccc(OC)c(CN3CCN(c4ccc(F)cc4)CC3)c2)ccc1O,-52.4%
21,Cc1ccc(S(=O)(=O)Nc2ccc3c(c2)nc(CCN2CCCC2)n3C)cc1,-13.7%
22,Br.CC(C)(C)C(=O)CN1C2=NCCCN2c2ccccc21,-46.9%

row,SMILES,"hERG current change (%, negative = inhibition) at 1uM"
1,Cc1cc(C)nc(N2CCC(C(=O)NC3CCCCCC3)CC2)n1,0.0346%
2,COc1ccc(N2C(=O)/C(=C\c3ccco3)N=C2SCC(=O)N(C(C)C)C(C)C)cc1Cl,20.1%
3,Cn1cc([C@@H]2C[C@H]3CN(C4CCCC4)C(=O)[C@]34CCCN24)c(-c2ccccc2)n1,-0.828%
4,CCCNCc1cc(Br)ccc1OCC(=O)NCCc1ccccc1,-10.7%
5,COC/C=C/C1=CC2=CC(=O)C(C)(OC(=O)c3cnc4ccccc4n3)C(=O)C2=CN1C1CC1 (stereo not shown),9.57%
6,CCOc1cc(CO)cc(Br)c1OCC(=O)Nc1ccccc1C,6.36%
7,COc1ccc(NC(=O)CN2CCC(C)CC2)cc1,-0.0667%
8,CC(=O)c1ccc(S(=O)(=O)Nc2ccccc2C(=O)NC2CC2)cc1,9.72%
9,CCOc1ccc2nc(N3CCC(C(=O)N4CCN(C5CCCCC5)CC4)CC3)sc2c1,-8.64%
10,CCOc1ccc(N(CC(=O)OC)S(=O)(=O)c2ccc(OC)c(OC)c2)cc1,-0.463%
11,COC(=O)COc1ccc(S(=O)(=O)N2CCOCC2)cc1,13.1%
12,COCCN(CC1CCCN(C2Cc3ccccc3C2)C1)C(=O)c1ccc(C(C)=O)cc1 (stereo not shown),-51.9%
13,Brc1ccc(C=Nc2ccc3c(c2)OCCOCCOCCO3)s1,-58.3%
14,COc1ccc(Cl)cc1NC(=O)NN1CCN(C)CC1,-7.68%
15,COc1ccccc1NC(=S)N1CCN(C/C=C/c2ccccc2)CC1,7.29%
16,COC(=O)c1[nH]c2ccc(C)cc2c1NC(=O)NC1CCCCC1,9.66%
17,O=C(NCc1ccccc1)C1(C(F)(F)F)C/C(=C\CCO)CCCO1 (stereo not shown),14.1%
18,COc1ccc(-c2c[n+]3c4n2CCCCC4=C(c2ccccc2)C3)cc1.[Br-],-74.7%
19,COc1ccc(C(=O)N2CCN(CCc3ccccc3)CC2)cc1[N+](=O)[O-],-73.5%
20,Br.N=C1c2ccccc2CN1c1ccc(N2CCOCC2)c(S(=O)(=O)Nc2ccc(Cl)cc2)c1,-89.2%
21,Cc1oc(-c2ccc(Cl)cc2)nc1CN1CCCC(C(=O)N2CCOCC2)C1 (stereo not shown),-32.9%
